Most compounds without a hit are left out; they make up all but 19% or so of the library.
KB-V1 MDR tox – KB-V1 MDR subline cytotoxicity; KB-V1 MDR cells viability, CellTiter-Glo, 72 h; Potency, µM (doses to about 46.1 µM), usual class: cytotoxic; actives 3.4% (n = 400,000); note: nearly all actives have a fitted effect of over 60% in size
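KB-V1 cells (P-gp-expressing MDR subline of KB-3-1) in phenol-red-free DMEM with 10% FBS were exposed to library compounds over a concentration series for 72 h at 37 degrees C. Viability read by CellTiter-Glo luminescence; concentration-effect curves fitted after normalization.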
DT40 TDP1 no CPT – qHTS for Inhibitors of human tyrosyl-DNA phosphodiesterase 1 (TDP1): qHTS in cells in absence of CPT; DT40 Tdp1-/- hTDP1 cells, no CPT, ATP luminescence, 48 h; Potency, µM (titrated, usually from 46.2 µM), for inactives: at the highest dose activity change, negative = growth inhibition, usual class: inhibitors; actives 15% (n = 420,000); AID 686978, 2013; note: nearly all actives have a fitted effect of over 55% in size
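Growth of hTDP1-complemented DT40 Tdp1-knockout cells is measured by ATP luminescence after at least 48 hr compound exposure at 37 °C, with DMSO substituting for the 20 nM CPT used in the parallel screen.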
HT1080 IDH1KD tx – kills HT-1080 cells with IDH1 knockdown. HT-1080 IDH1 knockdown viability, ATP luminescence, 48 h. Potency, µM (titrated, usually from 46.1 µM), inactives show at the highest dose activity, negative = toxicity, actives largely listed as cytotoxic. actives 2% (n = 360,000). AID 686971;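 note: 0% = DMSO wells and -100% = cell-free medium wells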
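CellTiter-Glo luminescence after 48 h compound exposure at 37 degrees C of IDH1-knockdown HT-1080 cells in 5% FBS RPMI. %Activity scaled between DMSO wells and cell-free media wells, with curves fitted and assigned curve classes.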
HT1080NT lethal – kills 2HG-producing HT-1080-NT fibrosarcoma cells | HT-1080-NT fibrosarcoma viability, CellTiter-Glo ATP luminescence, 48 h | Potency, µM (top dose mostly 46.1 µM), without a hit: at the highest dose activity, negative = less viability, actives largely listed as cytotoxic | actives 1.6% (n = 360,000);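 note: NT is the 2HG producing partner of a matched IDH1 knockdown line; 0% = DMSO-treated cells and -100% = media-only wells without cells; nearly all actives have a fitted effect of over 55% in size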
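HT-1080-NT; 750 cells/well; 5% FBS RPMI; 48 h compound, 37 degrees C; CellTiter-Glo luminescence; curve fitting and curve-class assignment.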
DT40 TDP1 CPT – growth inhibition of DT40 Tdp1-/-;hTDP1 cells with camptothecin (screen for TDP1 inhibitors) | chicken DT40 Tdp1-/-;hTDP1 cells + 20 nM CPT, ATP luminescence, 48 h | Potency, µM (series often up to 46.2 µM), without a hit: at the highest dose activity change, negative = growth inhibition, actives largely listed as inhibitors | actives 12% (n = 420,000); note: nearly all actives have a fitted effect of over 55% in size
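Chicken DT40 Tdp1-/- cells complemented with human TDP1, 400 cells/well, exposed to compounds plus 20 nM camptothecin for at least 48 h at 37 C; viability read as ATP content by CellTiter-Glo luminescence.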
KB-3-1 cytotox – kills parental KB-3-1 adenocarcinoma cells; KB-3-1 viability, CellTiter-Glo ATP luminescence, 72 h; Potency, µM (top dose mostly 46.1 µM), hits mostly cytotoxic; actives 1.4% (n = 400,000); note: nearly all actives have a fitted effect of over 60% in size
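Using CellTiter-Glo luminescence, growth of non-resistant KB-3-1 adenocarcinoma cells is assessed 72 h after pin-tool compound addition at 37 °C. Normalized responses across the concentration series yield fitted curves.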
* = called active by the depositor; i = inactive; ? = inconclusive; / = no result given; ! = not active in a repeat. Calls come from the whole dose curve; as a rule, active = well fitted curve in the direction sought with a large enough effect; inconclusive = small, poorly fitted or top-dose-only effect, or another doubt; inactive = no such curve, though single readings can be large; an effect the other way counts as inactive or inconclusive. Unless noted, % is set by controls: 0 for no effect and ±100 for the full control effect; potency is the fitted concentration of half-maximal effect.

SMILES	KB-V1 MDR tox	DT40 TDP1 no CPT	HT1080 IDH1KD tx	HT1080NT lethal	DT40 TDP1 CPT	KB-3-1 cytotox
O=C(Nc1nc(-c2ccccn2)cs1)c1ccccc1-n1cnnn1	?	?	?	?	2.59µM*	?
C1=Cc2ccccc2/C1=C\c1cc2c3c(c1)CCCN3CCC2	i	5.01µM*	/	/	1.12µM*	i
OC[C@@H]1CN(Cc2ccc(Cl)cc2)C[C@H](n2cnc3c(NC4CCC4)ncnc32)O1	i	?	17.7%	25.1%	?	i
COc1cc2cc(C#N)c(SCC(=O)Nc3cc(C)on3)nc2cc1OC	i	-22.8%	-6.1%	-8.1%	-24.7%	i
COc1ccc(OC)c(NC(=O)CCc2c(C)nc3c(-c4ccccc4)c(C)nn3c2C)c1	?	20.6µM*	/	/	?	?
COc1ccc(Cc2c(C)nn(-c3nc(C)c(C(=O)Nc4ccc(C)cc4C)s3)c2C)cc1	/	-9.8%	/	/	-4.0%	/
O=C(CCSc1ccc(Cl)c(Cl)c1)NC12CC3CC(CC(C3)C1)C2	?	?	-18.4%	-23.1%	16.4µM*	?
CCc1ccc(-c2nc(CS(=O)CC(=O)O)c(C)o2)cc1 (stereo not drawn)	i	0.4%	0.1%	-0.4%	?	i
Cc1ccc(S(=O)(=O)N2CCCc3cc(NC(=O)c4ccc(F)c(F)c4)ccc32)cc1	i	?	/	/	?	i
Cc1c(NC(=O)Nc2ccc(Cl)c(Cl)c2)sc(=S)n1C	?	?	?	?	25.9µM*	?
CN(C)CCCN(C(=O)/C=C/c1cccs1)c1nc2ccc(F)cc2s1	18.4µM*	4.61µM*	?	9.2µM*	2.59µM*	20.6µM*
Cc1onc(-c2ccccc2Cl)c1C(=O)Nc1ccccc1C(=O)NC(C)C	?	2.31µM*	-13.3%	-22.3%	3.26µM*	i
Cc1cccc(N2CCN(CC(=O)Nc3ccc(S(=O)(=O)N4CCOCC4)cc3)CC2)c1C	i	9.2µM*	-29.6%	-5.7%	14.6µM*	i
COc1ccc(-c2cc(NC(C)=O)c3ncc(-c4cccc(C(F)(F)F)c4)n3c2)c(OC)c1	i	?	?	-28.6%	?	i
CC1(C2CC(=O)c3c(O)ccc(O)c3C2)OCCO1 (stereo not drawn)	i	?	-8.1%	3.2%	-28.6%	i
CCOc1cc(-c2nc(-c3ccc(Br)cc3)no2)cc(OCC)c1OCC	i	-7.6%	/	/	-8.6%	i
CN(Cc1ccccc1)Cc1cc(=O)oc2ccccc12	9.2µM*	?	0.0%	-1.7%	?	i
Cc1ccc(NC(=O)C[n+]2cc(-c3ccccc3)n3c2CCC3)cc1	i	?	-11.3%	8.9%	-1.4%	?
CC(=O)Nc1ccc(C(=O)N2CCCCC2c2cc(C(=O)NC(C)C)no2)cc1 (stereo not drawn)	i	4.7%	12.1%	15.5%	-0.7%	i
CCN(Cc1ccccc1)c1ccc(/C=C(\C#N)c2ccccn2)cc1	?	?	-7.3%	-11.4%	-29.6%	i
c1nc2sc3c(c2c2nnnn12)CCC3	i	-4.8%	2.2%	1.2%	-6.0%	i
CC(=O)c1ccc(NC(=O)Cn2c(=O)oc3cc(S(=O)(=O)N4CCCCC4)ccc32)cc1	i	-23.3%	/	/	-16.3%	i
COc1ccc(OC)c(CN2C(=O)CCC2(C)c2nnnn2-c2c(C)cccc2C)c1 (stereo not drawn)	?	-29.1%	-0.2%	6.1%	?	i
NCCSc1c(-c2ccccc2)[nH]c2ccccc12	i	20.6µM*	-4.2%	-12.4%	?	i
CS(=O)(=O)N(CC(=O)Nc1ccccc1C(=O)NCCc1ccccc1)c1ccc2c(c1)OCCO2	i	20.6µM*	-1.8%	6.8%	29.1µM*	i
SMILES	KB-V1 MDR tox	DT40 TDP1 no CPT	HT1080 IDH1KD tx	HT1080NT lethal	DT40 TDP1 CPT	KB-3-1 cytotox
Cc1cccc(-c2noc(CCC(=O)Nc3ccccc3)n2)c1	i	?	-10.0%	-23.4%	?	i
Cc1ccc(Nc2c(-c3ccsc3)nc3c(C)cccn23)cc1	i	?	-19.7%	-17.9%	?	i
O=C1NC[C@@H](CCCCN2C[C@H](Cc3ccc(O)cc3)N(CCc3ccc(O)cc3)C(=O)C2=O)N(Cc2ccccc2)C1=O	i	-29.5%	10.3%	22.0%	0.6%	i
Cc1ccc(NC2=C(Cl)C(=O)c3ccccc3C2=O)cc1	i	13µM*	-6.2%	2.7%	8.2µM*	?
CCC(C(=O)NCc1ccccc1)n1c(-c2cccs2)nc2ccccc21 (stereo not drawn)	?	?	-11.2%	8.5%	?	i
COc1ccc(C(=O)N(Cc2ccccc2)c2cccc(C)c2)c(OC)c1OC	?	?	-1.1%	-0.7%	?	i
O=C1C[C@H]2C=CCc3cccc(c32)CN1Cc1cccc(F)c1	i	10µM*	/	/	15.8µM*	i
COc1cc2c(C(=O)N3CCN(c4ccccc4C)CC3)c(C)oc2cc1Br	5.8µM*	16.4µM*	12.1%	4.9%	?	?
CCOC(=O)c1c(C)[nH]c2cc(Br)c(O)cc12	i	-8.6%	-5.5%	-13.5%	?	i
CCOc1ccc(NC(=S)N2CCC(C(=O)c3ccc(OC)cc3)CC2)cc1	i	18.4µM*	-3.1%	-0.1%	16.4µM*	i
O=C1CCC[C@@H]2C[C@@]3(C[C@@H]4CCN1[C@H]24)Nc1cc([N+](=O)[O-])ccc1NC3=NC1CCCCC1	i	11.2µM*	-5.9%	-6.7%	25.9µM*	i
O=C(Nc1cc(-c2ccccc2)nn1-c1c(Cl)cccc1Cl)c1ccc(F)cc1	i	18.4µM*	-24.1%	-21.6%	20.6µM*	i
CCCC(C)NC(=S)NC(=O)c1cc(S(=O)(=O)N2CCOCC2)ccc1C (stereo not drawn)	i	13µM*	1.4%	1.2%	20.6µM*	i
CCOC(=O)c1ccccc1N/C=C/C(=O)c1cccs1	?	20.6µM*	5.7%	4.0%	?	i
O=C(Nc1ccc2nc(-c3cccs3)c(-c3cccs3)nc2c1)N1CCOCC1	16.4µM*	13µM*	?	-16.8%	?	i
COc1ccc(NC(=O)CCNC(=O)c2ccco2)c(OC)c1	i	0.7%	-0.5%	3.9%	-28.1%	i
CCOc1ccc(C2c3[nH]c4ccccc4c3CCN2C(=O)Cc2cccc(OCC)c2OCC)cc1 (stereo not drawn)	i	?	/	/	?	i
